Assay outcomes deposited in PubChem by several laboratories.
Compounds with a hit are over-represented: about 6.2% of the library has one in this group of screens.
AHR activator – AHR activators, primary screen, cell-based, luminescence, luciferase reporter, human | AID 2796, 2010 | Aryl hydrocarbon receptor (Homo sapiens), P35869 | actives 2.5% (n = 320,000) | AHR-responsive luciferase reporter cells | activation, % at 5 µM; in the data active = activation above about 47%
Cardio protect – cardioprotection against H2O2-induced cell death, primary screen, uHTS, H9c2 cells, ATPLite luminescence | H9c2 cardiomyocytes, H2O2 injury protection, 2 h | protection from H2O2 cell death, % at 20 µM | actives 0.63% (n = 360,000) | AID 588492, 2011;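 active = compounds giving at least 50% protection of heart cells from peroxide-induced death in the single-dose screen, raw or plate-pattern-corrected value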
Mot1-301 SUMO – yeast Mot1-301 growth rescue at high temperature, primary screen, SUMOylation pathway inhibitor project, S. cerevisiae, ATP luminescence, 38.5C. S. cerevisiae Mot1-301 growth rescue; percent above DMSO median, 100 means doubled. growth rescue, % at 18.8 µM. actives 1% (n = 320,000);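 active = every valid replicate shows activation above 250% relative to neutral control wells; inactive = the rest, any valid replicate at or below 250%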
AI-2 QS mod – Vibrio harveyi AI-2 quorum sensing modulators, primary screen, JMH597 strain, luminescence/OD600 ratio; Vibrio harveyi JMH597 AI-2 luminescence/OD600 ratio, 9 h; stronger effect = lower value; strain lacks LuxN and CqsS sensors; 0 = neutral-control median; activity change, % at 7.5 µM; actives 0.4% (n = 300,000); AID 2094, 2009; in the data active = activity change below about -75%, passing the limit was not always enough; inconclusive = no clear call, values can overlap the other calls;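 note: luminescence divided by OD600 gain over 9 h not by final OD600 alone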
NTR1 agonist – agonists of human NTR1, primary screen, imaging, U2OS cells, beta-arrestin-GFP, high content; activation, % at 20 µM; actives 0.17% (n = 330,000); AID 493036, 2011; NTR1-U2OS beta-arrestin-GFP spot imaging, agonist mode; Neurotensin receptor type 1 (Homo sapiens), P30989;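 active = activation at or above 40% of the spot to cytoplasm intensity ratio, with at least 20 cells analyzed; inconclusive = wells under 20 cells, flagged as cytotoxic or low count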
Target sequence (P30989 whole entry, looked up): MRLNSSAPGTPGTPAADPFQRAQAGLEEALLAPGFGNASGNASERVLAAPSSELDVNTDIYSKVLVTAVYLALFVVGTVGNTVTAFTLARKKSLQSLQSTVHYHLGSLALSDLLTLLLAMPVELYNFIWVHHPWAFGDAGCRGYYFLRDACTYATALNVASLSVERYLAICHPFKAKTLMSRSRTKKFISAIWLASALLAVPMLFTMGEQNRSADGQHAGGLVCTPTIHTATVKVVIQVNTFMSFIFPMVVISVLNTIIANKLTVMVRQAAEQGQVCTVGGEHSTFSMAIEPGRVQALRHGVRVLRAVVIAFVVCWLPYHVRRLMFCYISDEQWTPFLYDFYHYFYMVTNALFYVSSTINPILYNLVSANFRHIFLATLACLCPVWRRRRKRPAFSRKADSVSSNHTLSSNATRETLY
NR3A LBD binder – binders of NR3A ligand-binding domain, primary screen, biophysical, differential scanning fluorimetry, uHTS | Glutamate receptor ionotropic, NMDA 3A (GRIN3A) ligand-binding domain | actives 2.5% (n = 340,000) | NR3A LBD differential scanning fluorimetry, Tm shift; 0% = protein alone, 100% = glycine-bound protein | Tm shift relative to glycine control, % at 25 µM;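 active = melting temperature shift of at least 10% of the positive control shift, at one fixed dose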
Large screens that a line does not name were inactive.

Nn1c(SCC(=O)Nc2ccc3c(c2)OCCO3)nnc1-c1ccncc1	NR3A LBD binder 17.4
O=C(Nc1cccc(Cl)c1)c1csc(-c2ccccc2)n1	AHR activator 93.2
Cc1ccnc(NC(=O)C(Cc2ccccc2)NC(=O)c2ccccc2)c1 (stereo not given)	none (no result: AI-2 QS mod)
CCOC(=O)C(C(=O)OCC)N(C#N)c1nc(OC)nc(N(C)C)n1	none (no result: Mot1-301 SUMO)
COc1cc2c(cc1OC)C(C)N(C(=O)c1cc3c(C)cc(C)cc3[nH]1)CC2 (stereo not given)	none
COc1cccc(OCC(=O)Nc2c3c(nn2-c2ccc(F)cc2)CS(=O)(=O)C3)c1	none
Cc1ccc(NS(=O)(=O)c2ccc(NC(=O)c3ccc(Br)o3)cc2)c(C)c1	NR3A LBD binder 11
Cn1nc(-c2ccccc2F)c2cc(C(=O)N3CCN(C(=O)c4ccco4)CC3)sc21	AHR activator 66
O=C(NCCc1ccccc1)C(=O)c1c[nH]c2ccccc12	none
C/C(=N\Nc1ccc(Cl)c(Cl)c1)c1ccc(-n2ccnc2)cc1	none
Cn1cnc(S(=O)(=O)Nc2ccc(Cl)c(C(F)(F)F)c2)c1	NR3A LBD binder 13.7
Cc1ccc(S(=O)(=O)N2CCCCC2)cc1NC(=O)CNC(C)c1ccc(Cl)c(Cl)c1 (stereo not given)	none (no result: AI-2 QS mod)
COc1cc2nc(C3CCC3)nc(N3CCN(c4ccccn4)CC3)c2cc1OC	Cardio protect 60
CCCCC[C@@H]1C=C(C(=O)O)[C@H](c2ccc(CC)cc2)N1S(=O)(=O)c1ccc(C)cc1	Mot1-301 SUMO 354.1 (no result: AI-2 QS mod)
COC(=O)c1c(N(S(C)(=O)=O)S(C)(=O)=O)sc2c1CCN(c1ncc(C(F)(F)F)cc1Cl)C2	none
COc1ccc(S(=O)(=O)Nc2cccc3c2O[C@H](CN(C)C(=O)Nc2ccc(C(F)(F)F)cc2)[C@@H](C)CN([C@H](C)CO)C3=O)cc1	none (no result: AI-2 QS mod)
CC/C(=N/Nc1cccc(C)c1)c1cnnc(SC)n1	none
COc1ccc(NC(=O)c2ccc(-c3ccc(OC)cc3)s2)cc1	NR3A LBD binder 22
O=S(=O)(NNc1ccc(F)cc1F)c1cccc(Cl)c1	none
CCC(C)(C)NC(=O)C(c1ccc(OC)cc1)N(C(=O)CCC(=O)Nc1cc(C)on1)c1ccc2c(c1)OCO2 (stereo not given)	none
Cc1cc(C(=O)N/N=C/c2cccc([N+](=O)[O-])c2O)n[nH]1	none
O=C(CSc1ncccn1)N1CCN(S(=O)(=O)c2ccccc2)CC1	none (no result: Mot1-301 SUMO)
CC1(C)SCC(C(=O)O)N1C=O (stereo not given)	none
O=C(NC(=S)Nc1ccc(S(=O)(=O)N2CCCCC2)cc1)c1cccs1	Mot1-301 SUMO 334
O=C1NC(=Nc2cccc(O)c2)S/C1=C\c1cccc([N+](=O)[O-])c1	NR3A LBD binder 13.4
O=C(Nc1cc(C(F)(F)F)ccc1Cl)C(NCc1ccccc1)c1ccccc1 (stereo not given)	NR3A LBD binder 18
CCCc1cc(=O)oc2cc(OCC(=O)N3CC[C@@]4(O)CCCC[C@H]4C3)ccc12	none (no result: AHR activator, Mot1-301 SUMO, AI-2 QS mod, NTR1 agonist, NR3A LBD binder)
CCCNc1nc(C)nc2c1cnn2CCc1ccccc1	AHR activator 68
Cc1noc(C)c1C(=O)N1CCC1(C)C(=O)NS(=O)(=O)c1cccc(F)c1 (stereo not given)	none (no result: AHR activator, Mot1-301 SUMO, AI-2 QS mod, NTR1 agonist, NR3A LBD binder)
O=C(O)c1cnn(-c2nc(-c3ccc(Cl)cc3)cs2)c1C(F)(F)F	NR3A LBD binder 28
O=C1/C(=C/c2ccncc2)SC(=S)N1Cc1ccccc1	NR3A LBD binder 21
CCOc1ccc(CNS(=O)(=O)c2cc(-c3cc(C)no3)ccc2OC)cc1OC	none
CSc1ccccc1NC(=O)C(=O)c1c[nH]c2ccccc12	AHR activator 48, NR3A LBD binder 21
Cc1ccc(NC(=O)CSc2ccc(-c3ccccn3)nn2)cc1	Cardio protect 54
Cc1nn(Cc2ccccc2)c(Cl)c1C(=O)OCC(=O)NC(=O)NC12CC3CC(CC(C3)C1)C2	NR3A LBD binder 16.8
Cc1nc2ccc(-c3nc4ccccc4o3)cc2[nH]1	none
Cc1nc2ccc(NC(=O)c3ccc(C)c(S(=O)(=O)N4CCOCC4)c3)cc2s1	NR3A LBD binder 13.3 (no result: AI-2 QS mod)
CCOc1ccc(NC(=O)CSc2ccc(-c3ccccn3)nn2)cc1	none
O=C(N/N=C/c1ccsc1)c1cc(-c2cccs2)nc2ccccc12	NR3A LBD binder 12
O=C(O)c1ccc(NS(=O)(=O)c2ccc(Cl)c(C(=O)Nc3ccccc3)c2)cc1	none
CC(C)Oc1ccc(CNS(=O)(=O)c2csc(C(N)=O)c2)cc1	none
N#CC1C(C#N)N2CCCN2C1c1ccc(Cl)cc1 (stereo not given)	AHR activator 48.4
CCOc1ccc(-n2cc(C(=O)Nc3cccc(OC)c3)c3cc(OC)c(OC)cc3c2=O)cc1	none
CC(=O)Nc1ccc(NC(=O)c2ccc([N+](=O)[O-])cc2Cl)cc1	none
Nc1cc(-c2ccc(Cl)cc2)nn1S(=O)(=O)c1cccc2nsnc12	NR3A LBD binder 18.7
O=C(NCc1c(Cl)cccc1Cl)c1[nH]c(C(F)(F)F)nc1-c1ccccc1	none (no result: AHR activator, Mot1-301 SUMO, AI-2 QS mod, NTR1 agonist, NR3A LBD binder)
O=C(NC1CC1)C(=O)c1c[nH]c2ccccc12	AHR activator 63
Cc1ccc2ncccc2c1NS(=O)(=O)c1ccccc1	none
CC1(C)CC(=O)C2=C(C1)NC(SCC(=O)Nc1ccccc1)=C(C#N)C21CCCCC1	NR3A LBD binder 12
COc1ccc(-c2cn[nH]c2-c2ccc(OCc3ccc(F)cc3)cc2O)cc1OC	NR3A LBD binder 16
Cc1cc(NC(=O)CCC(=O)N(CC(=O)NCC2CCCO2)c2ccc(C(C)C)cc2)no1 (stereo not given)	none
CC(=O)Nc1cccc(NC(=O)Nc2cccc(F)c2)c1	AHR activator 49, NR3A LBD binder 29
Cc1sc2nc(SCC(=O)NCc3cccs3)[nH]c(=O)c2c1C	none
COc1cc(OC)cc(-c2c(-c3cccs3)c3cc(-c4ccn[nH]4)ccc3n2C)c1	AHR activator 64 (no result: AI-2 QS mod)
O=C(CCS(=O)(=O)c1ccccc1)Nc1nc2c(s1)COc1ccccc1-2	AHR activator 63
COc1ccc(NC(=O)c2c(C)noc2C(C)C)cc1S(=O)(=O)N1CCCCC1	none (no result: AI-2 QS mod)
COc1ccc(NS(=O)(=O)c2cccc(C(=O)N/N=C/c3c(F)c(F)c(F)c(F)c3F)c2)cc1	NR3A LBD binder 12 (no result: AHR activator, Mot1-301 SUMO, AI-2 QS mod, NTR1 agonist)
CC(C)Oc1cc(F)ccc1-c1cc(C(=O)NCc2cccnc2)[nH]n1	none (no result: AHR activator, Mot1-301 SUMO, AI-2 QS mod, NTR1 agonist, NR3A LBD binder)
CN(CC(=O)NC(c1ccccc1)c1ccccc1)Cc1nc2ccccc2c(=O)[nH]1	none
O=C1c2ccccc2NC(c2cn[nH]c2-c2ccc(Cl)cc2)N1O (stereo not given)	Cardio protect 67
CCC(CC)N1CCN(S(=O)(=O)c2ccc(OC)cc2)CC1	none
COc1cc(OC)nc(Nc2nc(CN)cs2)n1	none (no result: AHR activator, Mot1-301 SUMO, AI-2 QS mod, NTR1 agonist, NR3A LBD binder)
CCCC1OC(c2ccco2)OCC1CC (stereo not given)	none (no result: AHR activator, Mot1-301 SUMO, AI-2 QS mod, NTR1 agonist)
O=C(Nc1nccs1)C(=O)c1c[nH]c2ccccc12	AHR activator 59 (no result: Mot1-301 SUMO)
